Where “and” joins values, the source holds several entries; their conditions need not be identical. Equal values may be shown once. Records with an inconclusive call do not appear. Calls of active or inactive are those of the source. Calls follow the shape of the dose curve; as a rule, active = well fitted curve in the direction sought with a large enough effect; inconclusive = small, poorly fitted or top-dose-only effect, or another doubt; inactive = no such curve, though single readings can be large; an effect the other way counts as inactive or inconclusive.
What was measured:
[1] = system: HEK293; experiment: Cytotoxic Profiling of Annotated Libraries Using Quantitative High-Throughput Screening (AID 1296008); details: Five cell lines viability, CellTiter-Glo ATP luminescence, 48-72 h; max response: hits give low values; also: nearly all actives have a fitted effect of over 60% in size
Method in brief: (§1)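 Cytotoxicity was measured as CellTiter-Glo ATP luminescence, read after 10 min at room temperature. Compound treatment of the cells lasted 48 or 72 hr at 37 degrees Celsius in a qHTS format.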

[2] = system: HaCat; experiment: as above; details: Five cell lines viability, CellTiter-Glo ATP luminescence, 48-72 h; max response: hits give low values
Method in brief: as §1

[3] = system: KB-3-1; experiment: as above; details: Five cell lines viability, CellTiter-Glo ATP luminescence, 48-72 h; max response: hits give low values
Method in brief: as §1

[4] = system: NIH3T3; experiment: as above; details: Five cell lines viability, CellTiter-Glo ATP luminescence, 48-72 h; max response: hits give low values
Method in brief: as §1

[5] = system: MCC-13; experiment: qHTS assay to identify novel small-molecules to repurpose for Merkel cell carcinoma treatment (AID 1296009); details: MCC and control cell lines, CellTiter-Glo viability, 72 h; series mostly up to 46 µM; also: nearly all actives have a fitted effect of over 60% in size
Method in brief: (§2)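 Cell viability, measured as CellTiter-Glo luminescence, was normalized between DMSO and no-cell wells. The cells had been exposed to 8- or 11-point compound dilutions for 72 hr at 37 degree celsius.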

[6] = system: MCC-26; experiment: as above; details: MCC and control cell lines, CellTiter-Glo viability, 72 h; series mostly up to 46 µM
Method in brief: as §2

[7] = system: MKL-1; experiment: as above; details: MCC and control cell lines, CellTiter-Glo viability, 72 h; series mostly up to 46 µM
Method in brief: as §2

[8] = system: UISO; experiment: as above; details: MCC and control cell lines, CellTiter-Glo viability, 72 h; series mostly up to 46 µM
Method in brief: as §2

[9] = system: WaGa; experiment: as above; details: MCC and control cell lines, CellTiter-Glo viability, 72 h; series mostly up to 46 µM
Method in brief: as §2

[10] = system: MKL-2; experiment: as above; details: MCC and control cell lines, CellTiter-Glo viability, 72 h; series mostly up to 46 µM
Method in brief: as §2

[11] = system: NIH3T3; experiment: as above; details: MCC and control cell lines, CellTiter-Glo viability, 72 h; at 44.8 µM (top of the series) unless noted
Method in brief: as §2

[12] = system: HACAT; experiment: as above; details: MCC and control cell lines, CellTiter-Glo viability, 72 h; series mostly up to 44.8 µM
Method in brief: as §2

[13] = system: CAOV3; experiment: Primary qHTS to identify gynecologic anti-cancer compounds using libraries of approved drugs and bioactive compounds (AID 1345084); details: Gynecologic cancer cell panel viability, ATPlite luminescence, 48 h; series mostly up to 57.5 µM; also: nearly all actives have a fitted effect of over 55% in size
Method in brief: (§3)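 Cells, 1,000 per well, plated 16 h, then exposed 48 h at 37 C to compounds. Viability by ATPlite luminescence after 15 min at room temperature.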

[14] = system: HeLa; experiment: as above; details: Gynecologic cancer cell panel viability, ATPlite luminescence, 48 h; series mostly up to 57.5 µM
Method in brief: as §3

[15] = system: Hek293T; experiment: as above; details: Gynecologic cancer cell panel viability, ATPlite luminescence, 48 h, control line for the selectivity index; series mostly up to 57.5 µM
Method in brief: as §3

[16] = system: JEG-3; experiment: as above; details: Gynecologic cancer cell panel viability, ATPlite luminescence, 48 h; series mostly up to 57.5 µM
Method in brief: as §3

[17] = system: HEK293T; experiment: qHTS assay to identify novel small-molecules to repurpose for Merkel cell carcinoma treatment (AID 1296009); details: MCC and control cell lines, CellTiter-Glo viability, 72 h; at 44.8 µM (top of the series) unless noted; also: nearly all actives have a fitted effect of over 60% in size
Method in brief: as §2

[18] = system: C33A; experiment: Primary qHTS to identify gynecologic anti-cancer compounds using libraries of approved drugs and bioactive compounds (AID 1345084); details: Gynecologic cancer cell panel viability, ATPlite luminescence, 48 h; series mostly up to 57.5 µM; also: nearly all actives have a fitted effect of over 55% in size
Method in brief: as §3

[19] = system: CASKI; experiment: as above; details: Gynecologic cancer cell panel viability, ATPlite luminescence, 48 h; series mostly up to 57.5 µM
Method in brief: as §3

[20] = system: Es-2; experiment: as above; details: Gynecologic cancer cell panel viability, ATPlite luminescence, 48 h; series mostly up to 57.5 µM
Method in brief: as §3
% is scaled to controls: 0 for no effect and ±100 for the full control effect; potency is read from the fitted curve at half-maximal effect.

CC(NCc1ccc2c(c1)nc(NC(=O)c1ccc(-c3cn[nH]c3)s1)n2CC(C)(C)O)C(C)(C)C (stereo unspecified)
active: Potency [1] 0.132 µM | Potency [2] 0.743 µM | Potency [3] 209 nM | Potency [4] 0.59 µM | Potency [5] 2350 nM | Potency [6] 1480 nM | Potency [7] 332 nM | Potency [8] 1320 nM | Potency [9] 526 nM

CN1c2cc(O)c(N=NC(N)=O)cc2CC1S(=O)(=O)O (stereo unspecified)
inactive: max response [1] 2.9% | max response [2] -1.08% | outcome [3] | outcome [4] | Potency [5] | Potency [7] | Potency [10] | outcome [11] | Potency [8] | Potency [9]

CC(=O)OCC(=O)[C@@]1(O)[C@H](C)C[C@H]2[C@@H]3C=C(C)C4=Cc5c(cnn5-c5ccccc5)C[C@]4(C)[C@@H]3[C@@H](O)C[C@@]21C
active: Potency [1] 13.2 µM | Potency [4] 14.8 µM | Potency [10] 7430 nM
inactive: max response [2] -6.31% | outcome [3] | Potency [5] | Potency [7] | Potency [8] | Potency [9]

Cn1c(=O)n(-c2ccc(C(C)(C)C#N)cc2)c2c3cc(-c4cnc5ccccc5c4)ccc3ncc21
inactive: outcome [2] | Potency [12] | Potency [7] | Potency [10] | Potency [9] | Potency [14] | Potency [16]
active: Potency [1] 326 nM and 26.4 nM | Potency [3] 731 nM and 16.6 nM | Potency [4] 580 nM and 46.9 nM | Potency [13] 562 nM | Potency [15] 794 nM

CCCCc1nc2cc(C=CC(=O)NO)ccc2n1CCN(CC)CC
active: Potency [1] 3.72 µM | Potency [2] 4.69 µM | Potency [3] 2640 nM | Potency [4] 4.18 µM | Potency [5] 7430 nM | Potency [6] 8330 nM | Potency [7] 3320 nM | Potency [10] 526 nM | Potency [9] 372 nM

CC=CC1=C(C(=O)O)N2C(=O)[C@H](NC(=O)[C@H](N)c3ccc(O)cc3)[C@@H]2SC1
inactive: max response [1] -2.68% | max response [2] -17% | max response [3] 1.31% | max response [4] 1.07% | Potency [5] | Potency [6] | Potency [7] | Potency [10] | Potency [8] | Potency [9]

CC(=O)OCCN1C(=O)c2c(C)nc3ccc(S(=O)(=O)N4CCOCC4)cc3c2C1=O
inactive: max response [1] -2.2% | max response [2] 1.24% | outcome [3] | max response [4] 2.81% | Potency [5] | Potency [6] | Potency [7] | Potency [10] | Potency [8] | Potency [9]

CCOC(=O)C1=C(C)NC2=C(C(=O)CC(C)(C)C2)C1c1ccc(-c2ccccc2)cc1 (stereo unspecified)
active: Potency [1] 16.6 µM and 2.91 µM | Potency [2] 7.31 µM | Potency [4] 20.9 µM and 5.8 µM | Potency [10] 2350 nM | Potency [15] 28200 nM
inactive: outcome [3] | Potency [5] | Potency [6] | Potency [8] | Potency [16]

O=C(C=Cc1c(C(=O)O)[nH]c2cc(Cl)cc(Cl)c12)Nc1ccccc1
inactive: outcome [1] | max response [2] -0.315% | max response [3] 3.7% | max response [4] 1.73% | outcome [17] | Potency [5] | Potency [6] | Potency [7] | Potency [10] | Potency [8] | Potency [9]

O=C(C=Cc1cccnc1)NCCCCC1CCN(C(=O)c2ccccc2)CC1
active: Potency [1] 0.0074 µM | Potency [2] 0.372 µM | Potency [3] 13.2 nM | Potency [4] 0.0372 µM | Potency [5] 52.6 nM | Potency [6] 20.9 nM | Potency [10] 20.9 nM | Potency [8] 20.9 nM | Potency [9] 16.6 nM

CC(C)Nc1cc(C(F)(F)F)cc2nc(NC(=O)c3cccnc3)nn12
inactive: max response [1] -16.8% | max response [2] -1.8% | outcome [3] | max response [4] 3.06% and -1.67% | Potency [5] | Potency [7] | Potency [10] | Potency [8] | Potency [9] | Potency [18] | Potency [19] | Potency [20] | Potency [14] | Potency [15] | Potency [16]

Cc1cc(Nc2cc(N3CCN(C)CC3)nc(C=Cc3ccccc3)n2)n[nH]1
active: Potency [1] 7.62 µM | Potency [2] 2.7 µM | Potency [3] 3030 nM | Potency [4] 6.05 µM | Potency [5] 9590 nM | Potency [6] 9590 nM

COc1ccc(-c2cc3c(C)nc(N)nc3n(C3CCC(OCCO)CC3)c2=O)cn1 (stereo unspecified)
active: Potency [1] 66.2 nM and 411 nM | Potency [2] 52.6 nM and 2.31 µM | Potency [3] 105 nM and 517 nM | Potency [4] 1.3 µM | Potency [5] 1870 nM | Potency [6] 1320 nM | Potency [7] 4180 nM | Potency [10] 166 nM | Potency [8] 166 nM | Potency [9] 2090 nM | Potency [13] 1000 nM | Potency [19] 1410 nM | Potency [20] 2510 nM | Potency [14] 7940 nM | Potency [15] 1410 nM

COc1cccc(Nc2c(C(N)=O)cnc3c(C)cc(S(=O)(=O)c4cccc(C(=O)N(C)C)c4)cc23)c1
inactive: max response [2] 2.69% | max response [3] -2.62% and -18.7% | max response [4] -0.878% | Potency [5] | Potency [6] | Potency [7] | Potency [10] | Potency [8] | Potency [9] | Potency [18] | Potency [19] | Potency [20] | Potency [14] | Potency [15] | Potency [16]
active: Potency [1] 12.9 µM

C#Cc1cccc(Nc2ncnc3cc(OC)c(OCCCCCCC(=O)NO)cc23)c1
active: Potency [1] 1.05 µM and 4.61 µM | Potency [2] 2.64 µM and 6.51 µM | Potency [3] 1.48 µM and 4.11 µM | Potency [4] 13.2 µM | Potency [5] 16600 nM | Potency [6] 10500 nM | Potency [7] 935 nM | Potency [10] 105 nM | Potency [8] 2090 nM | Potency [9] 105 nM | Potency [18] 3550 nM | Potency [19] 6310 nM | Potency [20] 10000 nM | Potency [14] 6310 nM | Potency [16] 10000 nM

— PubChem BioAssay (NCATS)
